Structures are written as SMILES. Several values for one entry are separate records, joined by “and”; a condition that tells them apart may be missing. Equal entries are not always repeated. More than one record can exist for a structure, and the calls need not agree. Activity calls are given as the source filed them.

The nature of assay [1]: small molecules captured by biotinylated probe aFSTL3 – biochemical, small-molecule microarray, fluorescence 635/667, stem cell growth factor project, primary screen (AID 1064).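 Further: measures binding of the biotinylated anti-FSTL3 antibody to printed compounds.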 The conditions noted are these: higher = more signal.
Assay [2] in a line: binders from COS7 lysate, DM2A8 probe, primary screen, torsin A project, cell lysate, small-molecule microarray, fluorescence 635/667 (AID 1065). To be noted: higher = more signal, COS7 lysate expressing mutant human TOR1A.
Assay [3] in a line: small molecules captured by biotinylated probe aFGF2 – biochemical, small-molecule microarray, fluorescence 635/667, stem cell growth factor project, primary screen (AID 1067).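 Further: measures binding of biotinylated aFGF2 protein to printed compounds on slides; z-score merges feature fluorescence and signal-to-noise across triplicate slides.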 To be noted: higher = more signal.
Assay [4] in a line: small molecules captured by biotinylated probe aFGF10 – biochemical, small-molecule microarray, fluorescence 635/667, stem cell growth factor project, primary screen (AID 1071).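 Further: score merges 667 nm spot intensity and signal to noise from triplicate slides.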 The conditions noted are these: higher = more signal.
Assay [5] concerns the target Neurogenic locus notch homolog protein 2 (Homo sapiens) (UniProt Q04721). Description: small molecules binding Notch2 protein – biochemical, small-molecule microarray, 635 nm fluorescence, stem cell growth factors, primary screen (AID 1073). To be noted: higher = more signal.
In assay [6] the target is Pro-neuregulin-1, membrane-bound isoform (Homo sapiens) (UniProt Q02297). Description: small molecules binding neuregulin-1 protein – biochemical, small-molecule microarray, fluorescence 635/667, psychiatric disease protein project, primary screen (AID 1075).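 Further: score combines 667 nm spot fluorescence with signal to noise.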 The conditions noted are these: NRG1 binding, 635 nm fluorescence, higher = more signal.
Sequence of Pro-neuregulin-1, membrane-bound isoform (Homo sapiens) (Q02297 whole entry, looked up, the tested form may be a part, canonical isoform): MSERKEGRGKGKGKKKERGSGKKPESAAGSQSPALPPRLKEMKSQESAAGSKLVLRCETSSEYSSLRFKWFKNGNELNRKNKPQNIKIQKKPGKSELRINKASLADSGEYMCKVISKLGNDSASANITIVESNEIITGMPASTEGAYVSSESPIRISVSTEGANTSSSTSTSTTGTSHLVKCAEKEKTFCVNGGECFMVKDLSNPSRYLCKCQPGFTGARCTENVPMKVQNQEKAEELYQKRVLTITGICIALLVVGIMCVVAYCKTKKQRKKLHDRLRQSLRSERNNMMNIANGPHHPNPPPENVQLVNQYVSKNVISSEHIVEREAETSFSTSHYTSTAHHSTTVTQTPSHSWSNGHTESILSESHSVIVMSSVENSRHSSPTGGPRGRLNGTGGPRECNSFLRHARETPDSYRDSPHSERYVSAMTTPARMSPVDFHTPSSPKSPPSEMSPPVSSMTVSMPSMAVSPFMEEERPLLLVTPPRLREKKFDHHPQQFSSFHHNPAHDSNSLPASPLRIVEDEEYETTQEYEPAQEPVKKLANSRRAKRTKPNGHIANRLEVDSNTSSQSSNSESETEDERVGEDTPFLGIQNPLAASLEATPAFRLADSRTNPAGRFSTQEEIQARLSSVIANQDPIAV
For assay [7], the system named is Neuregulin-1 EGF-like domain. Description: small molecules binding NRG1 EGF domain – biochemical, small-molecule microarray, 635 nm fluorescence, primary screen (AID 1081).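 Further: binding of the protein to compounds printed on small-molecule microarray slides.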 To be noted: higher = more signal.
Assay [8] in a line: FRG1 expression reporter modulators in myotubes – cell-based, C2C12 myotubes, firefly/Renilla luciferase, luminescence, FRG1 inhibition for FSHD, primary screen (AID 1084). The conditions noted are these: FRG1 promoter luciferase, higher = more signal, called active from +8 up or from −8 down.
A short description of assay [9]: small molecules captured by biotinylated probe aFST – biochemical, small-molecule microarray, fluorescence 635/667, stem cell growth factor project, primary screen (AID 1086).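 Further: score merges 667 nm fluorescence with signal-to-noise of each printed compound spot.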 The conditions noted are these: higher = more signal.
Assay [10] is described as follows: binders of probe aHhip on microarray, primary screen, stem cell growth factor project, biochemical, small-molecule microarray, fluorescence 635/667 (AID 1087).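 Further: score merges spot fluorescence at 667nm with spot signal to noise ratio.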 The conditions noted are these: higher = more signal.
Assay [11] has as its system PRMT1 (protein arginine N-methyltransferase 1). The experiment in a line: small molecules binding arginine methyltransferase PRMT1 – biochemical, small-molecule microarray, 635 nm fluorescence, primary screen (AID 1088).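 Further: binding of Prmt1 protein to compounds spotted on small-molecule microarray slides.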 To be noted: higher = more signal.
Assay [12] in a line: growth effects on S. cerevisiae YJM789 – YJM789 clinical isolate, OD600, 24 h, basal, primary screen (AID 1089).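 Further: growth of clinical yeast isolate S. cerevisiae YJM 789 seeded 1000 cells per well; test concentration not given here.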 The conditions noted are these: higher = more signal, called active from +8 up or from −8 down.
Assay [13] is described as follows: S. pombe growth modifiers, basal conditions – strain 972, OD600, 24 h, no modulator, primary screen (AID 1090).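 Further: basal condition with compound alone and no growth modifier present; test concentration not given here.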 The conditions noted are these: S. pombe 972 growth, higher = more signal, called active from +8 up or from −8 down.
Assay [14] is described as follows: budding yeast growth modifiers under rapamycin – strain BY4716, OD600, 96 h, primary screen (AID 1091). Further: test concentration not given here. To be noted: S. cerevisiae BY4716 + rapamycin, higher = more signal, called active from +8 up or from −8 down.
For assay [15], the target named is Torsin-1A-interacting protein 2 (Homo sapiens) (UniProt Q8NFQ8). The experiment in a line: small molecules binding lysate-expressed LULL1 – cell lysate, human LULL1 lysate, 635/667 nm fluorescence, primary screen (AID 1092).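 Further: probe is lysate of COS7 cells overexpressing human LULL1; score merges per-feature 667 nm fluorescence with signal-to-noise.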 The conditions noted are these: small-molecule microarray, hLULL1 lysate binding, 635 nm fluorescence; higher = more signal.
Sequence of Torsin-1A-interacting protein 2 (Homo sapiens) (Q8NFQ8 whole entry, looked up): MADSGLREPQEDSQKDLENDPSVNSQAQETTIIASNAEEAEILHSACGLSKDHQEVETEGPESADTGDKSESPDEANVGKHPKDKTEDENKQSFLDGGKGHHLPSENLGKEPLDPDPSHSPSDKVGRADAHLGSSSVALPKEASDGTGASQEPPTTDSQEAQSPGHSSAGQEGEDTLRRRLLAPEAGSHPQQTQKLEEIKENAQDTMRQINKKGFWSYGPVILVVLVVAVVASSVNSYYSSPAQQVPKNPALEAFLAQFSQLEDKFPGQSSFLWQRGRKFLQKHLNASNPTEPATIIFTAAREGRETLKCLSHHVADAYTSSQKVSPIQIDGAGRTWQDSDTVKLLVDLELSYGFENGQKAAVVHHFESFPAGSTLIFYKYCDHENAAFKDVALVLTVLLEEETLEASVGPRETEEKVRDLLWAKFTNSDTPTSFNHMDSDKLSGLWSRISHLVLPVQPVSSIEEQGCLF
The nature of assay [16]: optical density change of DRC41 E. coli – strain DRC41, OD650, 24 h, E. coli filamentation project, primary screen (AID 1093).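 Further: MC1000 strain lacking acrAB efflux and sulA so SOS filamentation is blocked; test concentration not given here.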 The conditions noted are these: E. coli DRC41 growth, higher = more signal, called active from +8 up or from −8 down.
A short description of assay [17]: probe aLefty2 binding to arrayed compounds – biochemical, biotinylated probe, 635/667 nm fluorescence, primary screen (AID 1094).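 Further: score merges spot fluorescence near 667 nm with spot signal-to-noise ratio.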 The conditions noted are these: small-molecule microarray, higher = more signal.
Assay [18] concerns Noggin (protein binding on small-molecule microarray). The experiment in a line: small molecules binding Noggin protein – biochemical, 635/667 nm fluorescence, primary screen (AID 1095).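 Further: score merges 667 nm feature fluorescence with signal to noise over triplicate slides.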 The conditions noted are these: 635 nm fluorescence, higher = more signal.
Assay [19] addresses Neurogenic locus notch homolog protein 3 (Homo sapiens) (UniProt Q9UM47). The experiment in a line: small molecules binding NOTCH3 protein – biochemical, 635/667 nm fluorescence, primary screen (AID 1096). To be noted: small-molecule microarray, 635 nm fluorescence, higher = more signal.
Assay [20] in a line: probe aEGFR binding to arrayed compounds – biochemical, biotinylated probe, 635/667 nm fluorescence, primary screen (AID 1097).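 Further: probe is a biotinylated anti-EGFR antibody binding compounds printed on slides; score combines fluorescence near 667 nm and signal to noise of each spot.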 To be noted: small-molecule microarray, higher = more signal.

Sequence of Neurogenic locus notch homolog protein 3 (Homo sapiens) (Q9UM47 whole entry, looked up): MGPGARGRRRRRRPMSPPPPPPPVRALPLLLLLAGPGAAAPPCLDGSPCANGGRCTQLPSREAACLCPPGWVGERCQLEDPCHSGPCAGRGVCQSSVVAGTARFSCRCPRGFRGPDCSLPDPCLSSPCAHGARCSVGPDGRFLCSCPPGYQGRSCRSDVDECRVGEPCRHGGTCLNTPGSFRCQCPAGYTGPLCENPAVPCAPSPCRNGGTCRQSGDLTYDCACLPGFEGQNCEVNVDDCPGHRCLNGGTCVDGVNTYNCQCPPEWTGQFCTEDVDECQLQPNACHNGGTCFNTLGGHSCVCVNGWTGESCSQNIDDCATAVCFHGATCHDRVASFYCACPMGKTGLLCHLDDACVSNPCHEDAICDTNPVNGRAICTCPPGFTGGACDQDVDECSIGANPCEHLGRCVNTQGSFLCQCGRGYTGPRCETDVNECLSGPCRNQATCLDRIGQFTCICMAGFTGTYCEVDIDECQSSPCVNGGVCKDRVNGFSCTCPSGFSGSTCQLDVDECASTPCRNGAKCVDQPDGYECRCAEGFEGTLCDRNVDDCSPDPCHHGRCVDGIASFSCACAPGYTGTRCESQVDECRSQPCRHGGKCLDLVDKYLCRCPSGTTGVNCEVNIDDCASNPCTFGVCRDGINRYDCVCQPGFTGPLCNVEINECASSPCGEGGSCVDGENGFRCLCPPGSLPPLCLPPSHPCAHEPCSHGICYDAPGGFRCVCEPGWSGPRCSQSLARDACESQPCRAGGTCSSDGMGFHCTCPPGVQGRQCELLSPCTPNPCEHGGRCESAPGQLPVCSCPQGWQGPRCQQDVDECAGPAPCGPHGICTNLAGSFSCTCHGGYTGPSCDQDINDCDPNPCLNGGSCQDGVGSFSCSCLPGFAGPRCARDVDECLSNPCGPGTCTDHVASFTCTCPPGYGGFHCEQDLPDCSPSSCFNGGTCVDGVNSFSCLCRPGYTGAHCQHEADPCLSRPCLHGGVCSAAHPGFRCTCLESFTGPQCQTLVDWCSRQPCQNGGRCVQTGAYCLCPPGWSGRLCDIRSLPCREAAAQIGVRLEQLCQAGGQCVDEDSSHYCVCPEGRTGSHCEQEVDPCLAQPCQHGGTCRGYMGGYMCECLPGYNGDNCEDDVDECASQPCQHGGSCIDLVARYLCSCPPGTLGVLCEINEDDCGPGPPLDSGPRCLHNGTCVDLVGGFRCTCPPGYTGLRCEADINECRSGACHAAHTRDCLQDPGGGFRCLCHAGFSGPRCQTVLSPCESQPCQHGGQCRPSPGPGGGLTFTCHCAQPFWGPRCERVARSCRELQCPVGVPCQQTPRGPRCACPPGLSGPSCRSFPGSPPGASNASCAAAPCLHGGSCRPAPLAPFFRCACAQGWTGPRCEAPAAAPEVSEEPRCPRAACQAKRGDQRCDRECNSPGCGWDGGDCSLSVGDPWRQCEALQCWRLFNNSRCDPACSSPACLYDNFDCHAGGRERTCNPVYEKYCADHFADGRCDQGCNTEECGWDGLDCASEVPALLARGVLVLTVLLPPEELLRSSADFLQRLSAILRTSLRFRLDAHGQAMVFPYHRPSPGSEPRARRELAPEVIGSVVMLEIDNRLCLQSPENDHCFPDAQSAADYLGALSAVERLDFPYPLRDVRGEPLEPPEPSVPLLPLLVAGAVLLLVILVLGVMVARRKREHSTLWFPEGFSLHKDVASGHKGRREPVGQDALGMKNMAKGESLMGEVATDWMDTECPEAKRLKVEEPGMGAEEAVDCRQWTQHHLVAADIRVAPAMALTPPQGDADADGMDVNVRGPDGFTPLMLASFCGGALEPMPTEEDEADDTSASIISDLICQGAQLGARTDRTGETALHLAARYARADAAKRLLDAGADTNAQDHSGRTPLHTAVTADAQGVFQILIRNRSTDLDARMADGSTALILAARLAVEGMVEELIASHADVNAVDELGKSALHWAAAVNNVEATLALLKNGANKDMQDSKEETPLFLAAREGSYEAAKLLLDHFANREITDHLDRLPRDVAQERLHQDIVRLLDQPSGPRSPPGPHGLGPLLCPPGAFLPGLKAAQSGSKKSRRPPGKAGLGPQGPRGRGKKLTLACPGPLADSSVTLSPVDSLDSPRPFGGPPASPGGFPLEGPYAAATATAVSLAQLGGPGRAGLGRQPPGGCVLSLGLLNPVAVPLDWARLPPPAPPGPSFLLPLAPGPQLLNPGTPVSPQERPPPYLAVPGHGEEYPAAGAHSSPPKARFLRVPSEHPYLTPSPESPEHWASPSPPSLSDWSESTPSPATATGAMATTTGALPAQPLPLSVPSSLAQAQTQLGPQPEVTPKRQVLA

As to `COC(=O)[C@@]1(Cc2ccccc2)[C@H]2c3cc(C(=O)N(C)C)n(Cc4ccc(C)c(F)c4F)c3C[C@H]2CN1C(=O)c1ccccc1`, the composite z-score in assay [1] is 1 and 0.986; in assay [2], -0.481 and 0.787; in [3] it was 0.162 and 0.639; in assay [4], 0.384 and 0.451; in assay [5] it was 1.5 and 1.71; in assay [6] it was 1.39 and 1.48. In addition, the composite z-score in [7] is 1.39 and 1.12; in assay [9], 0.705 and 2.39; in assay [10] it was 0.176 and 0.567; in assay [11], -0.325 and 1.23; in [15], 3.44 and 3.67; in assay [17], 0.378 and 0.513. Moreover, the composite z-score in assay [18] was -0.566 and 0.645; in assay [19], 0.636 and 1.06; in [20], 0.168 and 0.646. In addition, the z-score is 3.35 (inactive) and -0.497 (inactive) in assay [8]; -0.542 (inactive) and -0.0959 (inactive) in [12]; -0.991 (inactive) and 1.01 (inactive) in [13]; -0.447 (inactive) and 1.48 (inactive) in [14]; -0.359 (inactive) and -0.543 (inactive) in [16].

For the compound `C=CC[C@@H](O)c1ccc(OCCO)cc1`, the composite z-score is 0.137 and 0.75 in [1]; -0.827 and -0.804 in assay [2]; -0.0908 and -0.279 in assay [3]; -0.0284 and -0.887 in [4]; -1.41 and -2.02 in assay [5]; -0.773 and -0.567 in [6]. Besides, the composite z-score was -0.0171 and 0.209 in assay [7]; -0.871 and -1.16 in assay [9]; -0.184 and -0.134 in assay [10]; 0.347 and -0.516 in [11]; -0.821 and -0.479 in assay [15]; 0.0698 and 0.066 in assay [17]. Further, the composite z-score is 0.29 and -0.934 in [18]; -1.03 and -0.668 in assay [19]; -0.272 and -0.305 in assay [20]. Moreover, the z-score was 0.373 (inactive) and 1.07 (inactive) in assay [8]; -2.53 (inactive) and -2.22 (inactive) in [12]; -10.4 (active) and -1.63 (inactive) in assay [13]; -0.121 (inactive) and -0.238 (inactive) in [14]; 0.638 (inactive) and 0.664 (inactive) in [16].

For `COCn1c2ccccc2c2nnc(C(C)=O)nc21`, the composite z-score in assay [1] was -0.401 and -0.253; in [2], 0.416 and -0.0491; in assay [3] it was -0.108 and -0.112; in assay [4], 0.111 and 0.226; in assay [5], -0.0995 and 0.194; in assay [6] it was -0.325 and -0.146. In addition, the composite z-score was -0.29 and -0.548 in assay [7]; 0.252 and -0.0637 in assay [9]; -0.0994 and 0.0515 in assay [10]; -0.217 and 0.724 in [11]; -0.0703 and 0.184 in assay [15]; -0.0702 and -0.0137 in assay [17]. Also, the composite z-score in [18] was 0.1 and 0.372; in assay [19], -0.007 and 0.307; in [20], -0.0398 and -0.123. The z-score in assay [8] was 0.51 (inactive) and 0.697 (inactive); in assay [12], -0.405 (inactive) and -0.362 (inactive); in assay [13], -0.267 (inactive) and -1.08 (inactive); in [14], -0.189 (inactive) and -0.135 (inactive); in assay [16], -0.35 (inactive) and -0.768 (inactive).

Regarding `CC(C)OC(=O)C=C1C[C@@H](c2cccc(C(F)(F)F)c2)O[C@@H](c2cccc(C(F)(F)F)c2)O1`, the composite z-score in assay [1] was 0.0946 and 0.128; in assay [2], 0.297 and 1.36; in assay [3], 0.0043 and -0.13; in assay [4] it was 0.884 and -0.153; in assay [5], -0.27 and -0.628; in assay [6] it was 1.13 and 0.36. The composite z-score was 1.01 and 1.08 in assay [7]; -0.0032 and -0.598 in [9]; -0.236 and -0.253 in assay [10]; 0.97 and 1.25 in assay [11]; 2.98 and 2.18 in assay [15]; -0.143 and -0.177 in assay [17]. Further, the composite z-score in assay [18] was -0.696 and -1.07; in assay [19] it was -0.534 and -0.875; in assay [20], -0.254 and -0.243. In addition, the z-score in assay [8] is -0.0881 (inactive) and -0.227 (inactive); in [12] it was 0.104 (inactive) and -0.425 (inactive); in assay [13] it was 0.63 (inactive) and 0.404 (inactive); in [14], 0.938 (inactive) and 1.23 (inactive); in [16] it was -0.889 (inactive) and -1.05 (inactive).
